Hits are enriched below; roughly 4% of the tested compounds scored in any of these assays.
Arbovirus anti: antivirals against arbovirus infection. arbovirus infection cell-based antiviral screen. AID 1251. hit rate 0.37% among 200,000. inhibition, % at 10 µM; in the data active = inhibition above about 30%
HSV replic up: HSV replication enhancement | maximum fold increase | hit rate 0.005% among 220,000 | HSV replication augmentation in cells, fold increase; in the data active = maximum fold increase above about 1.5; inconclusive = no clear call, values can overlap the other calls; tested in PC3 cells
Measles CPE: protection of cells from measles virus | Measles virus-infected cells, CPE protection, absorbance | AID 841 | hit rate 1.5% among 140,000 | protection (pct of control), % at 4 µM; in the data active = protection mostly above about 24%, no sharp cut-off; inactive = mostly below about 26%
Cl transport mod: KCC2 (human) Cl- transport modulation; Q9H2X9; KCC2 cells, thallium flux FluoZin-2 fluorescence; B-score of Tl+ flux slope (higher = more flux/activation; lower = inhibition) at 10 µM; hit rate 2.2% among 190,000; AID 1456;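 active = thallium flux slope and its plate-corrected score both differing from the plate sample mean at a set confidence after two filtering rounds, in either direction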;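 also: slope of fluorescence scaled to starting intensity during 10 to 20 s after thallium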
ROMK primary: human ROMK K+ channel modulation, primary screen. B-score at 10 µM. Tet-inducible ROMK, thallium flux fluorescence; actives lie on both sides. hit rate 2% among 130,000;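 active = signal ratio slope over the read window, or its plate-corrected B-score, at least 3 SD from the plate mean, either direction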;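 also: B-score of the F/F0 ratio slope over 7 to 12 s after thallium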
Target sequence (P48048 whole entry, looked up): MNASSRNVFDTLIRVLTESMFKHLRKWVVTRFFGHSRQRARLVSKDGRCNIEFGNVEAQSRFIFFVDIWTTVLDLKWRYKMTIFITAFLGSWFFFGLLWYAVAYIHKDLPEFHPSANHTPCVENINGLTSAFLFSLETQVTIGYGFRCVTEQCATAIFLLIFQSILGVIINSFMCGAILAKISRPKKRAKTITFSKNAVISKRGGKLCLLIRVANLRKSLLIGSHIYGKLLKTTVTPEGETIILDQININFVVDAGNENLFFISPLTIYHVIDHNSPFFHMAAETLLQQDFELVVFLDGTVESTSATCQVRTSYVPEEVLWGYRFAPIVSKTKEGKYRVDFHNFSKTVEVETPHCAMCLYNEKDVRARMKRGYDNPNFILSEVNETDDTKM
ROMK hit retest: confirmation of human ROMK potassium channel modulators | shares compounds with ROMK primary | ROMK thallium flux, fluorescence ratio; active compounds read low | normalized thallium flux (F/F0 slope) at 10 µM | hit rate 54% among 3,000 | AID 1917;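 active = Flux at 10 µM at least 3 SD below or above vehicle control mean in one or both replicates; inconclusive = no clear call, values can overlap the other calls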
Starred values were filed as active, the others as inactive; i = inactive; u = inconclusive; x = no result given.

SMILES | Arbovirus anti | HSV replic up | Measles CPE | Cl transport mod | ROMK primary | ROMK hit retest
CCOc1ccc(N2CC(=O)N/C2=N\c2nc(C)cc(C)n2)cc1 | -3.6 | i | 8.2 | -0.332 | x | 0.0769
COc1cc(NC(C)CCCN)c2ncccc2c1Oc1ccccc1 (stereo unspecified) | -13.0 | i | 14.3 | 0.461 | -3.65* | 0.0646*
Cn1cccc1/C=C1\CC(C(C)(C)C)C/C(=C\c2cccn2C)C1=O (stereo unspecified) | -33.4 | u | 18.4 | i | -3.6* | 0.0403*
CCCC(=O)N1CCN(c2ccc(NC(=O)c3cccs3)cc2)CC1 | -12.7 | i | x | -0.0481 | 2.72* | 0.0864
CN1C[C@@H]2C(c3ccc(Cl)nc3)C3(c4ccccc4)CC2(C3)[C@H]1c1ccccc1 (stereo partly specified) | x | i | x | -0.732 | x | x
c1ccc(OCCOc2cccc3cccnc23)cc1 | -6.6 | i | 18.4 | -1.64 | -0.0199 | x
CCCn1c(=O)c2c(C(=O)OCC)cc(-c3ccco3)nc2n(CCC)c1=O | -12.7 | x | 32.9 | -2.1 | -3.82* | 0.0635*
CCOc1ccccc1CNCc1ccc(C(=O)O)cc1 | 5.3 | i | x | 1.16 | 0.187 | x
Cn1cnc([N+](=O)[O-])c1Oc1ccc2ccccc2c1 | -4.4 | i | 6.9 | -0.998 | -0.486 | x
Cc1cccc2[nH]c3c(N4CC=C(c5ccc(F)cc5)CC4)ncnc3c12 | x | i | x | -0.254 | 0.0665 | x
CC(=O)N1CC=C2C(C#N)=C(N)C(C#N)(C#N)[C@H](c3ccoc3)[C@H]2C1 | 3.7 | i | 7.2 | 0.506 | -0.745 | x
CN(CCOc1ccc(Cl)cc1)c1ccc(S(=O)(=O)N2CCCCC2)cn1 | 9.9 | i | 34.0 | 1.55 | -4.39* | u
C=CCON1C(=O)C(=O)N(OCC=C)[C@H]2CCCC[C@H]21 | x | i | x | -1.12 | x | x
O=C(/C=C/NNC(=O)c1ccccc1)c1ccc([N+](=O)[O-])cc1 | -14.3 | i | x | 2.06 | 1.53 | x
O=C(COC(=O)/C=C/c1ccc([N+](=O)[O-])cc1)NCc1ccc2c(c1)OCO2 | x | i | x | -0.061 | x | 0.0789
Cc1cc(Cl)c(S(=O)(=O)Nc2ccc3c(c2)OCCO3)cc1OCC(=O)NC1CCCCC1 | -0.6 | i | 18.4 | -0.064 | -3.16* | 0.0664*
CC1=NN(c2nc(-c3ccc(C)cc3)cs2)C(=O)C1N=Nc1ccc(C(N)=O)cc1 (stereo unspecified) | -37.5 | i | x | -1.4 | 0.1 | 0.0768
CCOC(=O)Cn1c(=N)n(CCOc2ccc(OC)cc2)c2ccccc21 | -4.7 | i | 10.3 | -0.0934 | -2.62* | 0.0601*
O=C(O)c1ccc(NC2=C/C(=N/S(=O)(=O)c3ccccc3)c3ccccc3C2=O)cc1 | -20.2 | i | x | -0.495 | -3.42* | 0.0522*
O=C(/C=C\c1ccco1)Oc1cccc2cccnc12 | 8.4 | i | x | -0.725 | -21.9* | 0.0857
Cc1onc(-c2c(F)cccc2Cl)c1C(=O)N1CCOC12CCCCC2 | -1.9 | i | x | 1.09 | -0.0621 | x
Cc1[nH]n(-c2nc(-c3ccc(Cl)cc3)cs2)c(=O)c1N=Nc1ccc(O)cc1 | -4.5 | i | x | -0.125 | 0.719 | x
Cc1ccc(Cl)cc1N1CCN(S(=O)(=O)c2cccc(S(=O)(=O)N3CCCC3)c2)CC1 | 0.8 | i | 11.7 | -0.357 | -3.26* | 0.0702
Cc1cc(Cl)c(S(=O)(=O)N2CCN(c3ccc(F)cc3)CC2)cc1OCC(=O)NC1CCCCC1 | -6.5 | i | 9.1 | -0.743 | -4.3* | 0.0625*
O=C(Cc1ccc([N+](=O)[O-])cc1)NCc1ccc2c(c1)OCO2 | -4.0 | i | 2.4 | 0.22 | x | x
SMILES | Arbovirus anti | HSV replic up | Measles CPE | Cl transport mod | ROMK primary | ROMK hit retest
CCCc1nc(SCC(=O)N2CCC(Cc3ccccc3)CC2)c2c(=O)n(C)c(=O)n(C)c2n1 | -45.0 | i | 0.5 | -2.01 | x | u
COc1ccc2c(c1)c1nc3ccccc3nc1n2Cc1ccc(OC(C)C)c(OC)c1 | -4.8 | i | 14.2 | -0.133 | -3.41* | 0.0567*
COc1ccc(NC(=O)c2cc3ccc4c5ccccc5[nH]c4c3cc2O)cc1 | x | i | x | -0.0972 | x | x
Cc1ccc(C)c(NC(=O)/C(C#N)=C/c2ccc(Sc3nncn3C)c([N+](=O)[O-])c2)c1 | -1.6 | i | 25.0 | -0.322 | -3.11* | 0.0604*
COc1cc(OC)c2c3c(c(C4CCCCC4)nc2c1)CCC3 | x | i | x | x | x | x
CC(C(=O)c1ccc(-c2ccccc2)cc1)[n+]1cccc(NC(=O)c2ccccc2)c1 (stereo unspecified) | x | i | x | 0.00286 | -4.9* | 0.0571*
CCOC(=O)c1c(NC(=O)C[n+]2ccc(Cc3ccccc3)cc2)sc(C)c1C | -6.2 | i | x | -0.789 | -3.81* | 0.0614*
N=c1sccn1CC(=O)Nc1ccc(SC(F)F)cc1 | -13.9 | i | x | 0.265 | -0.147 | x
COc1ccc(CC(=O)Nc2ccc(S(=O)(=O)Nc3ncccn3)cc2)cc1OC | x | i | x | -0.0771 | x | x
O=C(c1cc(Sc2cccc(Cl)c2)nc2ccccc12)N1CCN(c2ccccn2)CC1 | -3.9 | i | x | 0.109 | -0.817 | 0.0777
O=C(c1ccncc1)c1ccc(N2CCN(C3CC(=O)N(Cc4cccs4)C3=O)CC2)cc1 (stereo unspecified) | 4.0 | i | x | -1.67 | x | 0.06*
O=C(O)CCCNC(=O)c1ccc(NC(=O)Cc2ccc(Cl)cc2)cc1 | 3.3 | i | x | 0.0128 | -0.285 | x
O=C(CSc1nnc(Cc2ccccc2)n1Cc1ccco1)NC12CC3CC(CC(C3)C1)C2 | -7.6 | i | 14.7 | x | x | x
O=C(Nc1ccccc1)Nc1ccc(F)c([N+](=O)[O-])c1 | -3.3 | i | 9.9 | -1.61 | x | u
CCN(CC(=O)Nc1ccccc1SC)Cc1nc2ccccc2c(=O)[nH]1 | x | i | x | -1.02 | x | x
Cc1cccn2c(=O)c(C=O)c(N3CCCCCC3)nc12 | 3.0 | i | 26.4 | -2.18 | 2.13* | 0.0744
COc1ccc(CN2CCC(N(CCc3ccccc3)Cc3ccccc3)CC2)c(OC)c1 | -31.3 | i | x | -1.18 | -3.32* | 0.0508*
COc1ccccc1Nc1nnc(SCc2nnc(-c3cc(OC)c(OC)c(OC)c3)o2)s1 | -4.4 | i | 24.6 | -1.83 | -0.831 | x
O=C(/C(=C/c1ccc(Cl)cc1)c1nc2ccccc2[nH]1)c1cccs1 | -46.1 | i | 11.3 | -0.443 | -5.42* | 0.0567*
CC1CCN(C(=O)/C(=C/c2ccccc2Cl)c2ccccc2)CC1 | -18.0 | i | 8.2 | -1.29 | x | x
CCOC(=O)C1=C(Cc2ccc(C)cc2)C(=O)c2ccccc2C1=O | 1.2 | u | 16.9 | 0.0102 | -5.08* | 0.0542*
Oc1ccccc1-c1nc(NCCN2CCOCC2)c2ccccc2n1 | -24.0 | i | 10.7 | x | -3.67* | 0.0725
COc1ccc(C)cc1Nc1ccc(C(=O)O)cc1[N+](=O)[O-] | 0.2 | i | x | 0.521 | 0.364 | x
Cc1ccc(S(=O)(=O)CC(=O)c2ccc([N+](=O)[O-])cc2)cc1 | x | i | x | -0.000214 | x | 0.0886
CCOc1ccc(S(=O)(=O)NCCC(=O)OCN2C(=O)c3ccccc3C2=O)cc1 | 3.7 | i | 10.5 | x | 0.0482 | x
CCSc1nnc(C)c(=O)n1COC(=O)c1ccc(S(=O)(=O)N2CCCC2)cc1 | -3.2 | i | 1.9 | 0.192 | x | x
COc1ccc(C2=NN(C(=O)CCC(=O)O)C(c3cccs3)C2)cc1 (stereo unspecified) | 15.2 | i | x | 0.287 | -3.48* | 0.0747
CCCCc1ccc(S(=O)(=O)NCCc2ccncc2)cc1 | 20.5 | i | 3.2 | x | x | 0.0625*
